# Data published in the supplement of paper PMC11732987, “Enantioselective OTUD7B fragment discovery through chemoproteomics screening and high-throughput optimisation” (Communications Chemistry, 2025).
# Unmarked numbers belong to inactive results.
# Key:
# Test in all cases: log2 ratio of Biotin-Ahx-Ub-VS probe labelling (fragment/DMSO); higher = less target engagement (more negative = stronger competition), active = hit call of the paper (q ≤ 0.05, log2 ratio ≤ -1)
# Details in all cases: compound concentration: 200 uM; treatment time: 3 h
# OTUD6B = target: T1, OTUD6B (UniProt Q8N6M0)
# T1 sequence (whole entry): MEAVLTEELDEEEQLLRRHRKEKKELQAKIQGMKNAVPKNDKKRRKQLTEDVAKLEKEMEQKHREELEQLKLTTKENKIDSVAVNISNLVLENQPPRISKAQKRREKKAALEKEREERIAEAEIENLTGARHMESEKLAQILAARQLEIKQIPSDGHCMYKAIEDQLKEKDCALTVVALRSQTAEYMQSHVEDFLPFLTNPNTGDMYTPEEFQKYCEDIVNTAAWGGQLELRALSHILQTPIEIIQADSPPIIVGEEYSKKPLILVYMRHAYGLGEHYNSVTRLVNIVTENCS
# In short: (§1)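 Average log2 ratios of fragment over vehicle were obtained by unpaired t-test from global-median-normalised Spectronaut label-free quantities. Proteins with ≥2 unique peptides were included. HEK293T lysate (495 µg per sample) was treated in triplicate with fragment at 200 µM or vehicle for 3 h, then with Biotin-Ahx-Ub-VS at 0.5 µM final for 1 h, and labelled DUBs were NeutrAvidin-enriched and run by diaPASEF LC-MS/MS.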
# OTUD7B = target: T2, OTUD7B (UniProt Q6GQQ9)
# T2 sequence (whole entry): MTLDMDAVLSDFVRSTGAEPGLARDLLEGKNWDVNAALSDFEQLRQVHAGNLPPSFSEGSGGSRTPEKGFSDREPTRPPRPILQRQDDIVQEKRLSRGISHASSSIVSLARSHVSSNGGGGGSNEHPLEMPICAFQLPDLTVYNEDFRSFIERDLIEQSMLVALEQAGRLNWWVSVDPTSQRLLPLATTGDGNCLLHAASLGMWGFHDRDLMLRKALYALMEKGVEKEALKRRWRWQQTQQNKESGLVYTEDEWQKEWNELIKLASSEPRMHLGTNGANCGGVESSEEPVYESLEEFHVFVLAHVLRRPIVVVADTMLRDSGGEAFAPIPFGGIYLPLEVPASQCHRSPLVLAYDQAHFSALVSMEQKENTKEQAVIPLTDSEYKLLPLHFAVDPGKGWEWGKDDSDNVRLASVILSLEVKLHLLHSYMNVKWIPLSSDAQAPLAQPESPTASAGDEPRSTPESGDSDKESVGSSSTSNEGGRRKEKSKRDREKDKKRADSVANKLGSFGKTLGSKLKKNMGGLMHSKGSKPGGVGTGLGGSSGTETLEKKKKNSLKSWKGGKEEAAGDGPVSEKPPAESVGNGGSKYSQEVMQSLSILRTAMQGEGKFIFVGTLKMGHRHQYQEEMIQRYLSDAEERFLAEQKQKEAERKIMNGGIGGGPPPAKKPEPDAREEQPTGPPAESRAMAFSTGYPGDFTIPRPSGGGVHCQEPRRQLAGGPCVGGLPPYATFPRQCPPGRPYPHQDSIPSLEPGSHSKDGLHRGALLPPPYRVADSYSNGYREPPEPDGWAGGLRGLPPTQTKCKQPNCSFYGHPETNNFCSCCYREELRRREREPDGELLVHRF
# In short: as §1
# PRPF8 = PRPF8 (UniProt Q6P2Q9)
# In short: as §1
# PSMD7 = target: T3, PSMD7 (UniProt P51665)
# T3 sequence (whole entry): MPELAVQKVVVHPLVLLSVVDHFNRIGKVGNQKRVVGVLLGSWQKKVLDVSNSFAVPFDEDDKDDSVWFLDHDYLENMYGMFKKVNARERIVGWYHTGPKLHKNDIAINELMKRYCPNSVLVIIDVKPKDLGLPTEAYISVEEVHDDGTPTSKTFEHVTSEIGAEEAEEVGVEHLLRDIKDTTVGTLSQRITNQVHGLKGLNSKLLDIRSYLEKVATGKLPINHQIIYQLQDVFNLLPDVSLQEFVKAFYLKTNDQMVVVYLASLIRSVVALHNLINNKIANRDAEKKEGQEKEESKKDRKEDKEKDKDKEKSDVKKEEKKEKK
# In short: as §1
# UCHL1 = UCHL1 (UniProt P09936)
# In short: as §1
# UCHL3 = target: T4, UCHL3 (UniProt P15374)
# T4 sequence (whole entry): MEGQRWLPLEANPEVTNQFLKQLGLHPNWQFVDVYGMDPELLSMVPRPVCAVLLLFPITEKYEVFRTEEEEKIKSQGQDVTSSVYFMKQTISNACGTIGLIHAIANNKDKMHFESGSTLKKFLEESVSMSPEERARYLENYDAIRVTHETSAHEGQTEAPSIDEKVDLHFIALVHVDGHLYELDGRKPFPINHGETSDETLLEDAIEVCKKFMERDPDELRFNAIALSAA
# In short: as §1
# UCHL5 = target: T5, UCHL5 (UniProt Q9Y5K5)
# T5 sequence (whole entry): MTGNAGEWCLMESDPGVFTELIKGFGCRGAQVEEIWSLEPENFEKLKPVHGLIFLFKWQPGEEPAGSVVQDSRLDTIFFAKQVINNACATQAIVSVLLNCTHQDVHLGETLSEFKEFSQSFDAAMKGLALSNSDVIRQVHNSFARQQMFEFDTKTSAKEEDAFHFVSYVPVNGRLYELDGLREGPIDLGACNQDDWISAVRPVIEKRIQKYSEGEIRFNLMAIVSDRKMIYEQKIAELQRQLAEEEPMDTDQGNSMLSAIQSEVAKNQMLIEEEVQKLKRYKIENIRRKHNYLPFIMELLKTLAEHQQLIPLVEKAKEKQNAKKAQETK
# In short: as §1
# USP10 = USP10 (UniProt Q14694)
# In short: as §1
# USP15 = target: T6, USP15 (UniProt Q9Y4E8)
# T6 sequence (whole entry): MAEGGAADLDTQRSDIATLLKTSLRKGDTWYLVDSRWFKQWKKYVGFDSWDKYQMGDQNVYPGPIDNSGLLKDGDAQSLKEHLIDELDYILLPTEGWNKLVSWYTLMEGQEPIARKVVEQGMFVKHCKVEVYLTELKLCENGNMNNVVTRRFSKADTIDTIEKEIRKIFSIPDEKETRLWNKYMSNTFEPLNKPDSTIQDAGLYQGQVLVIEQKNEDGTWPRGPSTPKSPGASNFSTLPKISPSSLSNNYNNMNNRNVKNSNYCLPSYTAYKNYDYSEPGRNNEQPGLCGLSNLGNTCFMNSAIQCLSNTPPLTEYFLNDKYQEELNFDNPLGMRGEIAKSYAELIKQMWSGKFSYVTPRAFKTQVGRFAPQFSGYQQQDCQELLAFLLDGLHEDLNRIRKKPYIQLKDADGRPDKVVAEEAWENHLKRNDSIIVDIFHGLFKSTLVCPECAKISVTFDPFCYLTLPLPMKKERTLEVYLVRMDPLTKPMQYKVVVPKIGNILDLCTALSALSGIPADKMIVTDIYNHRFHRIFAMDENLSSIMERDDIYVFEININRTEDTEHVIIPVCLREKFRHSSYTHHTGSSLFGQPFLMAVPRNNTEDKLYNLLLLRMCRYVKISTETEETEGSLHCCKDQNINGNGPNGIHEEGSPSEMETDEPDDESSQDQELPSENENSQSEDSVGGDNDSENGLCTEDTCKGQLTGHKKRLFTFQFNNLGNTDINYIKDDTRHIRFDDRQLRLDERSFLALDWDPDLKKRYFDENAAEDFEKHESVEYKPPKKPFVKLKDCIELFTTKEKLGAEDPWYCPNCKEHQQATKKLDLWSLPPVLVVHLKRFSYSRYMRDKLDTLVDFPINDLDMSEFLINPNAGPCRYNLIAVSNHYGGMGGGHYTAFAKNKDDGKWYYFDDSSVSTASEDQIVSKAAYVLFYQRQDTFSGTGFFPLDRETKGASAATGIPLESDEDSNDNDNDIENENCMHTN
# In short: as §1
# USP16 = USP16 (UniProt Q9Y5T5)
# In short: as §1
# Chain of USP16 (Q9Y5T5 whole entry, looked up): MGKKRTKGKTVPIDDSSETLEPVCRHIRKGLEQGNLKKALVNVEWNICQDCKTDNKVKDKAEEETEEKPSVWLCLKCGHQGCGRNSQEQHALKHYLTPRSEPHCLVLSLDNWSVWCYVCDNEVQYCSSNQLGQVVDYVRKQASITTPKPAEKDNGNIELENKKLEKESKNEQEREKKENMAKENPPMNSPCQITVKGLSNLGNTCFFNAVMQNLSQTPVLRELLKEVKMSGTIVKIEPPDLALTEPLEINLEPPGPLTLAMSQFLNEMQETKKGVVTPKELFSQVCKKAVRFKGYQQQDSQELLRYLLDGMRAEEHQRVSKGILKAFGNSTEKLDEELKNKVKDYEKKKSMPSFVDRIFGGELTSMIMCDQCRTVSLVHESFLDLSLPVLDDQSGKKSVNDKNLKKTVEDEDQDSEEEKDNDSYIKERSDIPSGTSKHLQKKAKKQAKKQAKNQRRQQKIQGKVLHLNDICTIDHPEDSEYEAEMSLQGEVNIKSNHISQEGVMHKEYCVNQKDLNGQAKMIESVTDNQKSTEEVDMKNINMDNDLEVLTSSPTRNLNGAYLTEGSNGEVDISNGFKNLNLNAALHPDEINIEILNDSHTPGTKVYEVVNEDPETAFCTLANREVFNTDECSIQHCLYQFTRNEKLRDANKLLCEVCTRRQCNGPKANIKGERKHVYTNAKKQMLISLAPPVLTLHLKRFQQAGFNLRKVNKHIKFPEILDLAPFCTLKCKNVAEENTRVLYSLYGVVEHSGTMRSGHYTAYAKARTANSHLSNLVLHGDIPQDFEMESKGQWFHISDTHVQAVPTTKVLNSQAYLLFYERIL
# Chain of UCHL1 (P09936 whole entry, looked up): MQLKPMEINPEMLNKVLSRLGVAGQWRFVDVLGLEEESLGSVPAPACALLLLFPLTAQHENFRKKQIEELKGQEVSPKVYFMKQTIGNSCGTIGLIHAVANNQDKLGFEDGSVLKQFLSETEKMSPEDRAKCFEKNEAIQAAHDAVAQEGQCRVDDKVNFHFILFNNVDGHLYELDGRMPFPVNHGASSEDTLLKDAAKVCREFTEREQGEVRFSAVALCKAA
# Chain of USP10 (Q14694 whole entry): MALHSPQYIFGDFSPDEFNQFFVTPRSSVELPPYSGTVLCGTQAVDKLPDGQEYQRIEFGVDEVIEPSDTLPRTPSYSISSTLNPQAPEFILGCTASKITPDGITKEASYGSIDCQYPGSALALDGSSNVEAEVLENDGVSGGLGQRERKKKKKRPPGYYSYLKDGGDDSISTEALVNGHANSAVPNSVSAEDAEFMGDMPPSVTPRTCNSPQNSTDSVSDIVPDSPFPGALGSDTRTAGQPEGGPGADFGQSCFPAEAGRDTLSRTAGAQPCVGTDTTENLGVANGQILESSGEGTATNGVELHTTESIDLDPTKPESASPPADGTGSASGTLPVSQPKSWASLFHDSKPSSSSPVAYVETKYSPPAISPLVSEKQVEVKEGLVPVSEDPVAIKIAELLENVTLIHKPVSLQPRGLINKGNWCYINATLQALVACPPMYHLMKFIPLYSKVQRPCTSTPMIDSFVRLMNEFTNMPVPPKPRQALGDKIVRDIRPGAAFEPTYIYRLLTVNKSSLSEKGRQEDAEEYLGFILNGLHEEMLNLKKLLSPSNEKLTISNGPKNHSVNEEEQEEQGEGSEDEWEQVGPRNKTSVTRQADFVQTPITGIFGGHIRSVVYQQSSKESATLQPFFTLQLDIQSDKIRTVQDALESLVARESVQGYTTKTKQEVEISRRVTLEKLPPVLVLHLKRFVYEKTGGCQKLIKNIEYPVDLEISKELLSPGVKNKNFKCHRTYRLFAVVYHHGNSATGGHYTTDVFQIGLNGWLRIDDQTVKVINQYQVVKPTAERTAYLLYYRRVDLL
compound,measurement,setting,value
CC(NC(=O)CCl)c1cnn(C2CC2)c1 (stereo not given),log2 ratio of Biotin-Ahx-Ub-VS probe labelling,OTUD6B,-0.174
same,log2 ratio of Biotin-Ahx-Ub-VS probe labelling,OTUD7B,-1.99 (active)
same,log2 ratio of Biotin-Ahx-Ub-VS probe labelling,PRPF8,-0.0754
same,log2 ratio of Biotin-Ahx-Ub-VS probe labelling,PSMD7,-0.168
same,log2 ratio of Biotin-Ahx-Ub-VS probe labelling,UCHL1,-1.3 (active)
same,log2 ratio of Biotin-Ahx-Ub-VS probe labelling,UCHL3,0.329
same,log2 ratio of Biotin-Ahx-Ub-VS probe labelling,UCHL5,-0.187
same,log2 ratio of Biotin-Ahx-Ub-VS probe labelling,USP10,-0.103
same,log2 ratio of Biotin-Ahx-Ub-VS probe labelling,USP15,-0.182
same,log2 ratio of Biotin-Ahx-Ub-VS probe labelling,USP16,-0.19
